The panel holds about 83,000 compounds, 20% with a hit somewhere; the sample as a whole holds those more often.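 Plates (96-well) were seeded with cells, treated with compound at one concentration, and incubated for 48 hours before percent growth was determined.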 Values without a mark were called inactive. Active and inactive are the calls of the source. The calls were made as follows: active = growth percent below 10; inactive = the rest.
test system: MALME-3M melanoma; assay: NCI-60 one-dose screen, 48 h (100 = growth as untreated, 0 = no growth, -100 = all killed); conditions: 10 µM unless noted

Row | SMILES | growth
1 | COC(=O)CNC(=O)c1ccc(NC(=O)c2[nH]c(C)c(Cl)c2Cl)c(O[C@H]2CCNC2)c1 | 109%
2 | FC(F)(F)c1cccc(-c2nnn(Cc3cc(-c4cccc(Cl)c4)no3)n2)c1 | 97.5%
3 | O=C(Nc1ncc(Cc2ccccc2)s1)c1ccc2c(c1)OCCO2 | 57.9%
4 | CCOC(=O)c1ccc2c(c1)[n+](=O)c(C(C)=O)c(C(F)(F)F)n2[O-] | -40% (active)
5 | O=C(Nc1ccccc1C(F)(F)F)C1=NCCCCN1 | 103%
6 | CCCCCC(C)(O)C(C(=O)O)c1ccccc1 (configuration not stated) | 93.9%
7 | Nc1ncnc2c1N=C(c1ccc([N+](=O)[O-])cc1)CC(c1ccc3c(c1)OCO3)N2 (configuration not stated) | 107%
8 | COc1cc2c(cc1OC)CC[N+](CCC[N+](C)(C)C)=C2 | 89%
9 | O=C1Nc2ccccc2/C1=C/c1cccn1CCCCCCn1c2ccccc2c(=O)c2ccccc21 | 90.7%
10 | CCCS(=O)(=O)Nc1cccc(Nc2ncnc3cc(NC(=O)CCl)ccc23)c1Cl | -79.2% (active)
11 | Cc1ccc(C23CCC(=O)N2CCc2cncn23)cc1 (configuration not stated) | 109%
12 | Cc1ccc(-c2nn(CC(=O)N3CCOCC3)c(N)c2C#N)cc1 | 104%
13 | COC(=O)[C@H](C)NC(=O)[C@@H]1CCCN1C(=O)CNC(=O)[C@H](C)N | 86.7%
14 | O=C1c2c(c3c4cccnc4[nH]c3c3ccc4ccccc4c23)C(=O)N1O | 63.1%
15 | C#CCOc1cccc(Nc2ncnc3c(NC(=O)CCl)cccc23)c1 | -74.7% (active)
16 | COc1ccc(CNc2c3ccccc3nc3ccccc23)cc1OC | 7.92% (active)
17 | COc1ccc(-c2csc(NC(=O)CSc3nc(C)cc(=O)[nH]3)n2)cc1 | 110%
18 | O=C(CNc1ncco1)Nc1ccc(S(=O)(=O)c2ccc(NC(=O)CNc3ncco3)cc2)cc1 | -38.8% (active)
19 | Cc1c2cnccc2c(C)c2c1c1cc(C(=O)O)ccc1n2C | -31.8% (active)
20 | COc1ccc(-c2cn(Cc3ccc4c(Br)cc(Br)c(O)c4n3)nn2)cc1 | 82.7%
21 | COC(=O)c1c(C(=O)OC)c2ccc3c4ncccc4ccc3n2c1C(=O)c1ccc(C)cc1 | 89.7%
22 | O=[N+]([O-])c1ccc(N/N=C\c2cc(Cl)ccc2O)nc1 | 25.6%
23 | COc1ccc(C(=O)/C=C/c2ccc(C)cc2)cc1S(N)(=O)=O | 96.9%
24 | CN1CCN(CC(=O)N(C)c2ccc(N=C(c3ccccc3)c3c(O)[nH]c4ccc([N+](=O)[O-])cc34)cc2)CC1 | 84%
25 | C=CC(=O)NCc1cccc(Nc2ncc(Br)c(NCCCNC(=O)C3CCC3)n2)c1 | -23.2% (active)
26 | Nc1nc(N)c2c(n1)NC(c1cccc(Nc3ccnc4cc(C(F)(F)F)ccc34)c1)CC(c1ccc(Cl)cc1)=N2 (configuration not stated) | 50.8%
27 | C=C(C[n+]1ccccc1)[C@@H]1CC[C@]2(C(=O)OC)CC[C@]3(C)[C@H](CC[C@@H]4[C@@]5(C)CCC(=O)C(C)(C)[C@@H]5CC[C@]43C)[C@@H]12 | 75.2%

— PubChem BioAssay (NCI)
